The source of these data is the supplement of paper PMC11150407.

Counter-ions that a name gives are not always drawn. Hit rate of the full screen: of about 2,100 compounds, about 180 (8.6%) showed an effect of 50% or more. The full list was thinned out, with strong results kept by preference.

In this experiment the test system is MOLM1 and UCSD/AML1 (averaged). Briefly: cell viability relative to DMSO control (POC); higher = less growth inhibition. Particulars: 1 µM; 72 h. As for the experimental part:
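Primary viability screen in the 3q26 EVI1-high AML cell lines MOLM1 and UCSD/AML1 (1.5e3 cells/well, 384-well), compounds at 1 uM for 72 h. ATP CellTiter-Glo read-out given as percent of viable cells over DMSO control (POC), averaged over duplicates. DMSO was the negative control and 5 uM etoposide the positive control. This mapping covers the MicroSource Spectrum and Selleck anticancer libraries (drug names).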
As for `Cc1[nH]c(/C=C2\C(=O)Nc3ccc(S(=O)(=O)N(C)c4cccc(Cl)c4)cc32)c(C)c1C(=O)N1CCN(C)CC1`, the cell viability (as a rule, a read-out of living cells in per cent, often relative to untreated cells) came to 62.8%.

As for `Cc1[nH]c(/C=C2\C(=O)Nc3ccc(S(=O)(=O)Cc4c(Cl)cccc4Cl)cc32)c(C)c1C(=O)N1CCC[C@@H]1CN1CCCC1`, the cell viability was determined as 92.1%.

For `CCN(CC)CCNC(=O)c1c(C)[nH]c(/C=C2\C(=O)Nc3ccc(F)cc32)c1C` [Sunitinib Malate (Sutent)], the cell viability amounted to 32.9%.

Turning to `CC(=O)Oc1cc(-c2coc3cc(OC(C)=O)c(OC(C)=O)c(OC(C)=O)c3c2=O)cc(OC(C)=O)c1OC(C)=O`, the cell viability came to 93.9%.

In the case of `CC(=O)O[C@@H]1CC2C(C)(C)[C@H](O)C=C[C@]2(C)C2CC[C@@]3(C)[C@H](c4ccoc4)OC(=O)C4OC43[C@@]21C` (stereo partly specified), the cell viability was determined as 98.8%. In the case of `O=c1c2ccccc2oc2ccccc12` it was 101%; in that of `CC(=O)Nc1nc(C)c(-c2ccc(Cl)c(S(=O)(=O)NCCO)c2)s1`, 56.6%. In the case of `Nc1ccccc1NC(=O)c1ccc(CNC(=O)OCc2cccnc2)cc1` [Entinostat (MS-275, SNDX-275)], the cell viability is 12.6%. For the compound `O=C(CCNNC(=O)c1ccncc1)NCc1ccccc1`, the cell viability was determined as 90.2%. In the case of `O=C(NCO)c1cccnc1` it was 106%; in that of `Nc1ccccc1NC(=O)c1ccc(CNc2nccc(-c3cccnc3)n2)cc1` [Mocetinostat (MGCD0103)], 4.85%. In the case of `COc1c2ccoc2c(OC)c2oc(=O)ccc12` it was 115%; in that of `CC(NC(=O)c1ccccc1/N=C/c1c(O)ccc2ccccc12)c1ccccc1` (stereo unspecified) [Sirtinol], 103%; in that of `CCc1cc(C(N)=S)ccn1`, 97.8%.

For the compound `CCc1ccc2c(O)c3c(cc2c1C(=O)OC)C(=O)c1c(O)ccc(O)c1C3=O`, the cell viability came out at 102%. The value for `NC(=O)c1ccc(I)c([N+](=O)[O-])c1` [Iniparib (BSI-201)] was 103%. Turning to `C[C@H]1COC2=C1C(=O)C(=O)c1c2ccc2c1CCCC2(C)C`, the cell viability stood at 97.7%.

For `C=C1C(=O)O[C@@H]2C[C@@]3(C)CCC[C@H](C)C3=C[C@H]12`, the cell viability came out at 74%. In the case of `COc1cccc(O)c1O` it was 110%; in that of `C=CCn1c(=O)c2cnc(Nc3ccc(N4CCN(C)CC4)cc3)nc2n1-c1cccc(C(C)(C)O)n1`, 19.2%. Consider `CO[C@@H](C(=O)N1Cc2[nH]nc(NC(=O)c3ccc(N4CCN(C)CC4)cc3)c2C1)c1ccccc1`, for which the cell viability turned out to be 13.4%. The value for `CC(C(=O)O)[C@H]1CCC2C3CC=C4C[C@@H](O)CC[C@]4(C)C3CC[C@@]21C` (stereo partly drawn) [3beta-HYDROXY-23,24-BISNORCHOL-5-ENIC ACID] was 109%. The value for `CNCc1ccccc1` was 104%; that for `C=CC1=C(C)/C(=C/c2[nH]c(Cc3[nH]c(/C=C4\NC(=O)C(C)=C4C=C)c(C)c3CCC(=O)O)c(CCC(=O)O)c2C)NC1=O` was 91.9%; that for `C=CC(C)(O)CCC=C(C)CCC=C(C)C` (mixture of isomers) was 93.6%. In the case of `COc1cc(OC)c(/C=C/S(=O)(=O)Cc2ccc(OC)c(NCC(=O)O)c2)c(OC)c1` it was 41.4%. As to `NCCC(O)(P(=O)(O)O)P(=O)(O)O` [Pamidronate Disodium], the cell viability worked out at 79.9%. In the case of `COc1cc2c(cc1OC)Cc1cc(OC)c(OC)cc1Cc1cc(OC)c(OC)cc1C2` it was 113%; in that of `CC1=CC(=O)C(C(C)C)=CC1=O`, 97.2%; in that of `CCc1c2c(nc3ccc(OC(=O)N4CCC(N5CCCCC5)CC4)cc13)-c1cc3c(c(=O)n1C2)COC(=O)[C@]3(O)CC` [Irinotecan], 13%. The value for `CCc1c2c(nc3ccc(OC(=O)N4CCC(N5CCCCC5)CC4)cc13)-c1cc3c(c(=O)n1C2)COC(=O)[C@]3(O)CC` [Irinotecan HCl Trihydrate (Campto)] was 15.9%; that for `CC[C@@]1(O)C(=O)OCc2c1cc1n(c2=O)Cc2cc3cc(O)ccc3nc2-1` was 7.32%; that for `CC[C@@]1(O)C(=O)OCc2c1cc1n(c2=O)Cc2cc3c(CN(C)C)c(O)ccc3nc2-1` [Topotecan HCl] was 2.12%. In the case of `COc1cc(/C=C/CO)ccc1O`, the cell viability turned out to be 87.7%. The value for `O=C(O)/C=C/C=C/c1ccc2c(c1)OCO2` was 109%; that for `CC(=O)O[C@@H]1C[C@@]2(C)C(CC[C@@H]2C(C)=O)C2CCC3=CC(=O)CC[C@]3(C)C21` (stereo partly specified) was 91.1%; that for `CC(N)C12CC3CC(CC(C3)C1)C2` (stereo unspecified) was 105%. In the case of `COc1cc2c(cc1OC)C1(O)C(=O)c3ccc(O)c(C(=O)O)c3OC1CO2` (stereo unspecified) it was 101%; in that of `COc1ccc2c(c1OC)OC[C@@H](c1ccc(OC)c(OC)c1OC)C2`, 113%; in that of `COc1cc(C)c(C(=O)Oc2cc(C)c(C(=O)O)c(O)c2C)c(O)c1C=O`, 91.2%. In the case of `C[C@H](N)C(=O)NC(Cc1ccccc1)C(=O)O` (mixture of isomers) it was 100%; in that of `CC1(C)CC2C1CC[C@]1(C)CCC3C(C(=O)O)CC(=O)O[C@@]32C1` (stereo partly specified) [3-HYDROXY-4-(SUCCIN-2-YL)-CARYOLANE delta-LACTONE], 103%; in that of `C[C@@H]1C(=O)O[C@H]2C[C@@]34[C@H]5C[C@@H](C(C)(C)C)[C@]36[C@@H](OC(=O)[C@@H]6O)O[C@@]4(C(=O)O5)[C@]21O`, 94.4%.

Turning to `COc1ccc([C@@H](C)C(=O)c2ccc(O)cc2O)cc1`, the cell viability was found to be 112%. In the case of `CC1(COc2ccc3c(c2)ncn3-c2ccc3cccc(N4CCC(N)CC4)c3n2)COC1` it was 29.2%. With `C[C@@]12CCc3occc3[C@H]1CC[C@@]13C[C@@H](CC[C@H]12)[C@@](O)(CO)C3`, the cell viability stood at 89.6%. The value for `COc1c(-c2ccccc2)oc2c(ccc3occc32)c1=O` was 97.3%. The value for `O[C@H]1[C@H](O)[C@@H](O)C2OC[C@H]1O2` was 110%; that for `COc1ccc(-c2ccc3c(N4CCOCC4)nc(N4C[C@@H](C)O[C@@H](C)C4)nc3n2)cc1CO` was 30.1%.

Consider `COc1ccc(-c2ccc3c(N4CCOC[C@@H]4C)nc(N4CCOC[C@@H]4C)nc3n2)cc1CO`, for which the cell viability is 23.6%.

Take `O=C(O)C(S)C(S)C(=O)O` (stereo unspecified): the cell viability came out at 115%. In the case of `O=C1c2ccccc2C(=O)c2c1ccc(O)c2O` it was 95.7%; in that of `COc1ccc2c(=O)c(-c3cc4c(cc3OC)OCO4)coc2c1`, 99.7%; in that of `COc1ccc(-c2c(O)c3c(OC)c4c(cc3oc2=O)OC(C)(C)C=C4)cc1`, 93.5%.

On to `CC[C@H](/C=C/[C@@H](C)[C@H]1CC[C@H]2[C@@H]3CC=C4C[C@@H](O)CC[C@]4(C)[C@H]3CC[C@]12C)C(C)C`, for which the cell viability stood at 107%. The value for `CC(C)=CCCC1(C)C=Cc2c(O)c3c(c(CC=C(C)C)c2O1)OC12C(=CCCC1C(C)(C)O[C@@]2(C/C=C(\C)C(=O)O)C(=O)O)C3=O` (stereo partly specified) was 103%.
